# Test results: PubChem BioAssay AID623870 (Broad Institute, 2012)
# Among all 390,000 compounds or so, about 2,600 (0.67%) were called active. The full list was thinned out, with actives kept by preference. Unmarked numbers belong to inactive results.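 The calls were made as follows: active = mean inhibition of replicates at least 50% and at least half of replicates each reaching 50%; inconclusive = half or more replicates reach 50% but mean below 50%; inactive = the rest.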
# Target: Transforming acidic coiled-coil-containing protein 3 (Homo sapiens) (UniProt Q9Y6A5)
# Assay: inhibitors of ARNT PAS-B binding to TACC3 – biochemical, AlphaScreen, single concentration, primary screen (AID 623870);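 also: 0% = complete ARNT plus TACC3 wells and 100% = ARNT alone without TACC3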
# Details: AlphaScreen His-ARNT PAS-B/GST-TACC3 binding, luminescence; at 9.99 µM; active compounds read high
row,Compound,inhibition
1,O=c1[nH]c(=O)n(-c2ccc(F)cc2)c(O)c1C=NCCN1CCCCC1,-1.3%
2,COc1ccc(C#Cc2ccc([C@H]3[C@H](CO)N4CCCCN(C(=O)Cc5ccccc5)C[C@@H]34)cc2)cc1,-4.42%
3,COC(=O)[C@@H]1[C@@H](CO)[C@@H]2Cn3c(ccc(C4=CCCCC4)c3=O)[C@H]1N2CC1CC1,-4.97%
4,O=C(Cc1ccccn1)N1CCCCN2[C@H](C1)[C@H](c1ccc(-c3ccccc3F)cc1)[C@@H]2CO,10.9%
5,O=C(N/N=C/c1c(O)n(C2CC2)c(=S)[nH]c1=O)c1ccccc1Cl,68.5% (active)
6,OC[C@@H]1[C@H]2c3ccccc3NC[C@H]2N1Cc1cccnc1,5.28%
7,CCCCC(=O)N/N=C/c1c(O)n(-c2ccccc2)c(=O)[nH]c1=O,65.6% (active)
8,O=c1[nH]c(=O)n(CCc2ccccc2)c(O)c1/C=N/N1CCOCC1,0.078%
9,O=C(N/N=C/c1c(O)n(Cc2ccccc2)c(=O)[nH]c1=O)c1ccccc1,70.1% (active)
10,Cc1ccc2c(c1)=C/C(=C\c1c(O)[nH]c(=O)[nH]c1=O)C(=O)N=2,13.7%
11,C/C=C/c1ccc([C@H]2[C@H](CO)N3CCCCN(C(=O)Cc4ccncc4)C[C@@H]23)cc1,1.93%
12,CCOC(=O)[C@@H]1[C@@H]2NC(=O)N[C@@]1(C)Oc1ccccc12,1.64%
13,O=C(Cc1ccccc1)N1CCCCN2[C@H](C1)[C@H](c1ccc(C#CC3(O)CCCC3)cc1)[C@@H]2CO,-2.57%
14,COc1ccccc1-n1c(O)c(C=NC2CC2)c(=O)[nH]c1=O,4.19%
15,O=C(O)[C@@H]1[C@@H](CO)[C@@H]2Cn3c(ccc(-c4ccccc4F)c3=O)[C@H]1N2C(=O)c1cccnc1,8.55%
16,O=C(Cc1ccccc1)N1CCCCN2[C@H](CO)[C@H](c3ccc(C#Cc4ccccc4)cc3)[C@H]2C1,3.71%
17,CCc1nnc(NS(=O)(=O)c2ccc(N=Cc3c(O)n(-c4ccccc4)c(=O)[nH]c3=O)cc2)s1,-4.6%
18,COC(=O)[C@H]1[C@H](CO)[C@H]2Cn3c(ccc(-c4cccc(F)c4)c3=O)[C@@H]1N2Cc1ccccc1,-0.694%
19,O=C1N=c2ccccc2=C/C1=C\c1c(O)[nH]c(=S)[nH]c1=O,37% (active)
20,O=C(Cc1ccncc1)N1CCCCN2[C@@H](CO)[C@H](c3ccc(C#CC4(O)CCCC4)cc3)[C@@H]2C1,-1.41%
21,CC(C)c1ccc(-n2c(O)c(/C=N/N3CCOCC3)c(=O)[nH]c2=S)cc1,6.63%
22,CCC(C)n1c(O)c(/C=N/Nc2nc3c(c(=O)n(C)c(=O)n3C)n2C)c(=O)[nH]c1=S (stereo not given),65.4% (active)
23,CC/C(=N\NC(=O)c1ccccc1O)c1c(O)n(Cc2ccccc2)c(=O)[nH]c1=O,6.78%
24,COc1ccccc1N=Nc1c(O)[nH]c(=S)[nH]c1=O,-1.81%
25,Cc1cccc(-n2c(O)c(/C=N/N3CCOCC3)c(=O)[nH]c2=S)c1,-0.608%
26,COc1cccc(-c2ccc3n(c2=O)C[C@@H]2[C@@H](CO)[C@H](C(=O)O)[C@H]3N2C(=O)c2cnccn2)c1,-0.13%
27,O=c1[nH]c(=S)n(C2CC2)c(O)c1/C=N/N1CCOCC1,-0.873%
28,C[C@@H]1CN([C@H](C)CO)C(=O)CCCn2cc(nn2)CO[C@@H]1CN(C)C(=O)Oc1cccc2ccccc12,-8.62%
29,COc1ccc(-c2ccc([C@H]3[C@H](CO)N4CCCCN(C(=O)Cc5ccncc5)C[C@@H]34)cc2)cc1,-8.67%
30,O=C(N/N=C/c1c(O)n(C2CC2)c(=S)[nH]c1=O)c1ccccc1,62.7% (active)
